From PubChem BioAssay
An excerpt weighted towards active compounds, which were near 3% of everything screened.
Tb PYK inh = T. brucei pyruvate kinase inhibition; AID 624173; hit rate 0.12% among 410,000; Potency, µM (titrated, usually from 76.8 µM), for the others: top-dose activity, negative = inhibition, hits mostly inhibitors; TbPYK enzyme, Kinase-Glo Plus ATP luminescence, 45 min; further: nearly all actives have a fitted effect of over 50% in size
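ADP (130 uM final) triggers the TbPYK reaction after compound addition; incubation is 45 min at room temperature. Kinase-Glo Plus is then added and luminescence imaged. Normalized data are fitted to concentration-effect curves.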
RE007 growth inh = less growth of the S. pombe RE007 Vpr strain | S. pombe RE007 Vpr strain, BacTiter-Glo ATP luminescence, 24 h | Potency, µM (doses to about 92.2 µM), without a hit: top-dose activity change, negative = less growth, most hits filed as inhibitors | hit rate 0.21% among 360,000 | AID 651644; active means well fitted falling curve with a large enough effect; inconclusive means small, poorly fitted or top-dose-only effect; inactive means no such curve, though single readings can be large or run the other way; further: nearly all actives have a fitted effect of over 50% in size
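Fission yeast RE007 carrying one integrated HIV-1 vpr copy, seeded at OD 0.01 in PMG+AL medium with 23 nL pinned compound. Grown 24 h at 30 degrees; viability read by BacTiter-Glo luminescence after 5 min.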
LmPK inh = blocks Leishmania mexicana pyruvate kinase activity; Q27686; purified LmPK, Kinase-Glo ATP luminescence, 1 h; Potency, µM (series often up to 57.5 µM), inactives show at the top dose activity change, negative = inhibition, hits mostly inhibitors; hit rate 0.37% among 290,000
Target sequence (Q27686 whole entry, looked up): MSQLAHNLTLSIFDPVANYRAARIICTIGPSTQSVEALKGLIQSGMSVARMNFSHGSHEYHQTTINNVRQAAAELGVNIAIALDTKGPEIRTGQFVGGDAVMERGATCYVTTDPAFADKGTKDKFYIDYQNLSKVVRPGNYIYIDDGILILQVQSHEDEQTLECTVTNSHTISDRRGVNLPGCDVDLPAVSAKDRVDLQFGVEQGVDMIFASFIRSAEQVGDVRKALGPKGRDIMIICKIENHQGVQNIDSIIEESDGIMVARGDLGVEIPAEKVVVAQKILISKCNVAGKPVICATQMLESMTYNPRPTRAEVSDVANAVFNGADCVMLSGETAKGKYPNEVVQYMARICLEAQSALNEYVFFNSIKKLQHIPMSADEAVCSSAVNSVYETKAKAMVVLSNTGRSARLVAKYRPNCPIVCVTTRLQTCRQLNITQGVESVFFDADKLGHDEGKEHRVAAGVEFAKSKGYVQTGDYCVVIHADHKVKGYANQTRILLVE
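Screened at intermediate enzyme activity to detect both inhibitors and activators: LmPK at 0.1 nM, with a 0.5 nM enzyme column as activation reference. PEP 0.5 mM, ADP 0.1 mM; ATP detected by luminescence after 1 h.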
Sm TGR inh = S. mansoni TGR enzyme inhibition | Q962Y6 | hit rate 3% among 360,000 | AID 485364 | purified TGR, DTNB reduction, TNB absorbance 405 nm | Potency, µM (series often up to 114 µM), for the others: at the top dose activity change, negative = inhibition, actives largely listed as inhibitors; further: nearly all actives have a fitted effect of over 60% in size
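TGR 20 nM + NADPH 100 uM (dispensed conc.), cpd preinc 15 min RT; start with NADPH (500 uM addition) then DTNB (15 mM addition). Kinetic TNB absorbance, 405 nm filter. Four-parameter Hill fit across titration.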
The depositor's hits bear a star; ? = inconclusive; . = not tested or not shown; [ ] = remark or other dose. Unless noted, the call rests on the fitted dose curve; in most records, active means well fitted curve in the direction sought with a large enough effect; inconclusive means small, poorly fitted or top-dose-only effect, or another doubt; inactive means no such curve, though single readings can be large; an effect the other way counts as inactive or inconclusive. On the % scale 0 is the no-effect control and ±100 the full control effect; potency means the concentration at half of the fitted maximal effect.

SMILES	Tb PYK inh	RE007 growth inh	LmPK inh	Sm TGR inh
Oc1cccc(NC(=S)Nc2cccnc2)c1	6.8%	-11.0%	-2.3%	50.1µM*
O=C(NCc1ccco1)C(c1cccs1)N(C(=O)C1COc2ccccc2O1)c1cccc(O)c1 (stereo not drawn)	2.0%	-1.5%	-2.8%	35.5µM*
CCOc1ccc(-n2c(=O)c3c(C)c(C)sc3n(CC(=O)Nc3ccc(CC)cc3)c2=O)cc1	-0.8%	.	.	0.9%
Cn1c(=O)[nH]c(=O)c2c1nc(Br)n2CCC(=O)c1ccccc1	-2.9%	-11.2%	1.3%	12.6µM*
COCCn1c(N/N=C(C)/C=C/c2ccccc2)nc2c1c(=O)[nH]c(=O)n2C	.	.	-4.7%	25.1µM*
CC1=C(C(=O)OCc2ccccc2)N2C(=O)[C@@H](NC(=O)COc3ccccc3)[C@H]2SC1	-4.3%	5.5%	2.6%	-29.0%
CCOC(=O)c1cc2c3ccccc3n(CC)c2nc1N	5.0%	-4.3%	2.3%	15.1%
Cc1ccc(N(C(=O)c2snc(C(N)=O)c2N)C(C(=O)NC2CCCC2)c2ccco2)cc1 (stereo not drawn)	0.6%	5.2%	0.6%	39.8µM*
Cc1ccc(-n2nc3ccc(NC(=O)c4ccco4)cc3n2)cc1	0.8%	23.1%	1.5%	-4.6%
CCOc1ccc(C(=O)NC2C(=O)N3C(C(=O)O)=C(COC(C)=O)CSC23)cc1OCC (stereo not drawn)	0.4%	-24.0%	.	22.4µM*
Cc1ccc(S(=O)(=O)CCC(=O)N(CCCN2CCOCC2)c2nc3ccccc3s2)cc1	0.7%	-15.3%	.	14.1µM*
O=[N+]([O-])c1ccc(O)c(C=Nc2ccc3nc(-c4ccccc4)[nH]c3c2)c1	0.3%	?	-20.9%	-13.6%
CCOC(=O)c1ccc(-n2c(CCC(=O)O)ccc2-c2ccccc2)cc1O	-6.4%	.	.	17.8µM*
CC(=O)NC(c1ccco1)c1cc(Cl)c2cccnc2c1O (stereo not drawn)	-2.6%	.	.	-20.5%
Cc1noc(C)c1C(=O)Nc1c(F)cc(F)cc1Br	-1.9%	4.8%	-3.3%	-2.4%
CCOC(=O)COn1c(=O)c(-c2ccc(F)cc2)[n+]([O-])c2ccccc21	0.5%	-7.2%	2.6%	89.1µM*
Cc1cccc(NC(=O)CSc2nnc(-c3ccco3)c(-c3ccco3)n2)c1	-20.0%	9.3%	4.2%	3.55µM*
Cc1cc(C)nc(SC2CC(=O)N(c3ccc(C)c(C)c3)C2=O)n1 (stereo not drawn)	2.7%	25.8%	-0.3%	-17.5%
CCc1ccc(S(=O)(=O)c2cn(Cc3ccc(OC)cc3)c3cc(OC)c(OC)cc3c2=O)cc1	12.1%	.	.	5.1%
CCOc1ccc(N2C(=O)/C(=C/c3ccccc3OCC(=O)OC)N(CC(=O)OC)C2=S)cc1	-18.9%	-2.4%	5.4%	.
CCOc1ccc(N2C(=O)/C(=C/c3ccco3)N(C)C2=S)cc1	-22.0%	3.1%	1.4%	50.1µM*
Cc1ccc(S(=O)(=O)c2nc(-c3ccco3)oc2SCC(=O)NCC2CCCO2)cc1 (stereo not drawn)	-11.6%	1.8%	1.5%	35.5µM*
COc1ccc(NC(=S)N/C(=N/CS(=O)(=O)c2ccccc2)c2ccccc2)cc1	-5.5%	0.3%	-0.7%	39.8µM*
CC(C)(C)c1ccc(C(=O)NC(Cc2c[nH]c3ccccc23)C(=O)OCC(=O)c2ccc(Br)cc2)cc1 (stereo not drawn)	-5.4%[15.4 µM]	.	.	-1.0%
CCCCCCCCN1C(=O)[C@H](CC(=O)NCCCC)C[C@@]2(C(=O)OC)CC(C)(C)CC=C12	.	6.5%	.	.
SMILES	Tb PYK inh	RE007 growth inh	LmPK inh	Sm TGR inh
Cc1ccc(S(=O)(=O)Cc2ccc(C(=O)N3CCN(c4cccc(C)c4C)CC3)o2)cc1	2.1%	10.0%	-5.5%	?
Oc1c(Br)cc(C=Nc2ccc3nc(-c4ccccc4)[nH]c3c2)c(O)c1Br	-8.8%	-8.5%	4.9%	17.8µM*
Cc1ccc(/C=C2/C(=O)N(c3ccccc3)C(=S)N2C)o1	?	?	-9.9%	22.4µM*
CCOc1ccc(C(=O)Nc2ccc3oc(-c4ccc5ccccc5c4)nc3c2)cc1	-3.1%	.	.	11.4%
CCCc1ccc(C(=O)O/N=C(\N)c2ccccn2)cc1	?	?	15.8µM*	-0.4%
CC1C[N+](=C2C=C(N3CCOCC3)CC(C)(C)C2)CC(C)O1 (stereo not drawn)	-28.6%	10.3%	7.9%	2.6%
O=C1CC(N2CCN(c3ccc(F)cc3)CC2)C(=O)N1Cc1cccs1 (stereo not drawn)	-8.8%	-24.2%	1.7%	?
Cc1ccc(/C=C2/SC(=O)NC2=S)o1	-8.7%	-17.7%	3.5%	?
Cc1ccc(Nc2nc(N)nc(CCl)n2)cc1	-1.2%	10.2%	-12.5%	11.2µM*
Cc1cc(/C=C2\NC(=O)NC2=O)c(C)n1-c1ccc(N2CCOCC2)cc1	-0.7%	-27.3%	-0.9%	?
CCCCCOc1ccc(C)cc1CN(CCCl)CCCl	-0.4%	?	-0.7%	11.2µM*
O=C(CSCc1ccccc1)N1CCN(C(=O)c2ccco2)CC1	1.1%	10.0%	-0.1%	44.7µM*
COc1cccc(CNC(=O)Cn2c(=O)cc(C)c3c(C)nn(C)c32)c1OC	-1.2%	.	.	-1.7%
COc1ccccc1C(CNC(=O)c1oc2ccccc2c1C)N1CCCC1 (stereo not drawn)	-4.9%	-11.3%	.	31.6µM*
O=C1CSC(=S)N1/N=C/c1c(F)cccc1F	0.8%	-19.2%	1.4%	8.91µM*
Cc1ccccc1-n1sc2cc(F)ccc2c1=O	8.91µM*	-92.3%	20.7%	-27.2%
CCN(CC)CCN(C(=O)CCS(=O)(=O)c1ccccc1)c1nc2cc3c(cc2s1)OCO3	-0.2%	-9.5%	-2.6%	8.91µM*
C[C@H]1Cc2c(-c3ccccc3)nc3c(c2CO1)CN(C(=O)Nc1cccc(C#N)c1)CC3	.	.	-0.5%[11.5 µM]	.
CCOc1ccc(S(=O)(=O)N/N=C(\C)Cc2ccc(OC)cc2)cc1	4.4%	4.1%	3.9%	31.6µM*
COc1ccc(NC(=O)CCNS(=O)(=O)c2cccc(C(C)=O)c2)cc1S(N)(=O)=O	1.2%	2.3%	4.1%	1.5%
C#CCNC(=O)C1=C[C@H](c2ccccc2)[C@@H](CCCO)[C@H](OCC)O1	1.7%	-3.1%	2.5%	20µM*
CC(c1ccncn1)N(C)Cc1nc(-c2ccc(C(F)(F)F)cc2)no1 (stereo not drawn)	-6.6%	-16.7%	4.0%	8.2%
CC1CCCN(C(=O)C(C)Nc2cc(Cl)ccc2N2CCOCC2)C1 (stereo not drawn)	-8.3%	-10.0%	-6.6%	39.8µM*
O=C(Nc1ccc(F)cc1)Nc1nnc(Cc2ccccc2F)s1	2.1%	1.7%	-1.5%	-0.9%
Cc1ccc(C(=O)N2CCN(c3ccc(NC(=O)c4ccc(Br)o4)cc3)CC2)cc1	-8.9%	11.5%	0.6%	8.6%
O=C(Nc1ccc(F)c(Cl)c1)C1CCCN1S(=O)(=O)c1ccc(F)cc1 (stereo not drawn)	-9.9%	.	.	-2.8%
CCOCCCNC(=O)C1CCC(CNS(=O)(=O)c2ccc(NC(C)=O)cc2)CC1 (stereo not drawn)	3.5%[15.4 µM]	.	.	25.1%
S=C(Nc1ccc(Oc2ccccc2)cc1)Nc1cccnc1	-11.7%	-0.4%	6.6%	?
Cc1ccc(-c2cc(C(=O)Nc3ccccn3)c3ccccc3n2)o1	-33.1%	7.9%	-4.3%	17.8µM*
